Measured values taken from PubChem BioAssay AID778 (Sanford-Burnham Center for Chemical Genomics, 2007).
Screen size: about 96,000 compounds; about 20,000 (21%) were called active.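 Rule for the calls: active = CYP2C19 inhibition above a set limit at 5 µM in the primary screen (cut at about 50% in these data); inactive = the rest.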 Not all results are given here.

Each molecule was assayed against Cytochrome P450 2C19 (Homo sapiens) (UniProt P33261) (assay: blockers of cytochrome P450 2C19 activity – biochemical, luminescence, ADME assay, primary screen (AID 778;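 note: plate controls were negative control wells for no effect and 2.5 mM tranylcypromine positive control for full effect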)). Details: CYP2C19 Supersomes, luciferin-H EGE luminescence, 30 min; at 5 µM; active compounds read high.
Sequence of Cytochrome P450 2C19 (Homo sapiens) (P33261 whole entry, looked up): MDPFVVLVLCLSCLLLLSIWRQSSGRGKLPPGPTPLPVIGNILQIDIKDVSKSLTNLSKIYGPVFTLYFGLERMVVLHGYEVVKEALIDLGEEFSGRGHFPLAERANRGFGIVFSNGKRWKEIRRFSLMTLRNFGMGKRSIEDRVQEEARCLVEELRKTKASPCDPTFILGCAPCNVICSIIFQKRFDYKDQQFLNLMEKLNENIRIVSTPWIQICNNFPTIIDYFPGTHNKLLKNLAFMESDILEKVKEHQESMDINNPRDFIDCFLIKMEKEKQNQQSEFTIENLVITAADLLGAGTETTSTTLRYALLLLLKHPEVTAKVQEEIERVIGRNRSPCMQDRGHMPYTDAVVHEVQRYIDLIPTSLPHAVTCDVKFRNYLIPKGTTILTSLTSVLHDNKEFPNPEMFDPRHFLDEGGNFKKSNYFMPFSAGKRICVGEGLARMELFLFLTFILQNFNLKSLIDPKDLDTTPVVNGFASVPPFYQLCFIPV

inhibition, inactive:
COC(=O)c1ccccc1NC(=O)CSc1ccccn1 26.9%, c1csc(CN2CCN(Cc3cccs3)C2c2cccs2)c1 16.8%, N/C(=N\OC(=O)CCc1ccccc1)c1ccc(Cl)cc1 -1.3%, COc1cc(/C=C2/C(=O)ON=C2C)ccc1OCc1ccccc1F 17.5%, CCC(C)(C)n1nnnc1C(c1ccccc1OC)N1CCSCC1 (stereo not given) 11.4%, CCOCCCNC(=O)c1c[nH]c2cc(C)ccc2c1=O -3.9%, O=C(CN1CCN(C2CCCCC2)CC1)Nc1ccccc1N1CCCCC1 1.2%, COC(=O)c1cnn2c(C(F)(F)F)cc(-c3ccco3)nc12 -9%, CC1(C)CC(CC(=O)O)C(=O)O1 (stereo not given) -11.1%, COc1ccc(OCC(=O)OCC(=O)Nc2ccc(S(=O)(=O)N3CCCCC3)cc2)cc1 21.1%, O=C(NCN1CCN(CCO)CC1)c1cnccn1 -8.6%, COc1ccc2c(Cl)c(-c3nnco3)sc2c1 19%, Cc1cc(/C=N/n2cnnc2)c(C)n1-c1cccc(C(=O)O)c1 24.9%, COc1ccccc1Nc1ncnc2c1oc1ccccc12 30.1%, CCOC(=O)c1c(C(C#N)C#N)cc(C)nc1C -4.1%, O=C1CC(C(F)(F)C(F)(F)C(F)(F)C(F)(F)F)=Nc2ccccc2N1 35.1%, COc1ccc2c(Cl)c(C(=O)NCc3ccco3)sc2c1 18.6%, COC(=O)CNS(=O)(=O)c1ccc(OC)cc1 10.3%, Cc1csc2ncc(C(=O)N(Cc3ccccc3)c3ccccn3)c(=O)n12 0.8%, COc1ccc(C(=O)OCC(=O)NCC2CCCCC2)cc1S(=O)(=O)N1CCCc2ccccc21 -0.1%, CCOC(=O)CCCNC(=O)CN1C(=O)NC(CCc2ccccc2)C1=O (stereo not given) -2.6%, O=C(O)CCC(=O)N(Cc1ccco1)c1nc(-c2ccccc2)cs1 2.5%, Cc1ccc(C)c(NC(=O)CSc2nnc(Cc3cccn3C)n2-c2ccc(F)cc2)c1 15.6%, O=C(C1CCCO1)N1CCC(c2nc3ccccc3[nH]2)CC1 (stereo not given) 20.9%, COc1ccc(OCCCC(=O)Nc2nnc(C3CCCO3)s2)cc1 (stereo not given) 34.1%, N#Cc1c(NC(=O)CSc2nc3ccccc3c(=O)n2Cc2ccco2)sc2c1CCCC2 -5.2%, COC(=O)/C=C/C(=O)NCc1ccco1 -5.7%, COC(=O)C(C)n1cnc2c(nnn2-c2cccc(Cl)c2)c1=O (stereo not given) 24.7%, O=C(O)C1C2C=CC(C2)C1C(=O)N1CCN(CCO)CC1 (stereo not given) 1%, N#CC1=C(N)N(c2ccc(F)cc2)C(=O)C1 -22.3%, CC1=C(C)CC(C(=O)NNC(=O)c2ccccc2O)C(C(=O)O)C1 (stereo not given) -7.2%, Cc1nc2ccccc2cc1O 0.7%, Cc1cc(C(=O)O)c(S(C)(=O)=O)s1 -6.4%, CC(C)NC(=O)C(=O)N/N=C/c1ccco1 -7%, CC(=C1C(=O)c2ccccc2C1=O)N1CCN(c2ccccn2)CC1 13.1%, COc1ccc(OCC(=O)NNC(=O)c2ccc(-c3ccccc3)cc2)cc1 -6%, CCOc1ccc(C(O)Cn2c(=N)n(CCN3CCCCC3)c3ccccc32)cc1 (stereo not given) 9.8%, CCOc1cccc(C(=O)Nc2cccnc2)c1 -3.6%, COc1ccc(CCN2CNc3c(c(=O)n(C)c(=O)n3C)C2)cc1OC -22.1%, O=C(CSc1n[nH]c(-c2cccnc2)n1)Nc1ccnc2ccccc12 15%, Cc1ccc(S(=O)(=O)N(C)CC(=O)N2CCc3ccccc32)cc1 9.1%, Cc1nnc(SCC(=O)Nc2ncc3c(n2)CC(C)(C)CC3=O)s1 1.5%, Cc1nc(NC(=O)CCC(=O)O)sc1C(=O)N(C)C -12.7%, CCc1nnc(NC(=O)c2nc3nccc(C)n3n2)s1 0.6%, CCOc1ccc(Cn2nnc(C(=O)Nc3ccc(OC)cc3OC)c2N)cc1 -21.9%, c1ccc(-c2cn3c(n2)CCc2ccc4cccnc4c2-3)cc1 15.9%, CC(=O)c1ccc(OCCN2CCOCC2)cc1 2.4%, Cc1ccc(S(=O)(=O)N2CCC(C(=O)NCC3CCCO3)CC2)cc1 (stereo not given) 6.5%, Fc1cnc(N2CCOCC2)nc1NCc1ccccc1 46.1%, CCOC(=O)c1ccn(-c2nc(-c3ccco3)cc(C(F)(F)F)n2)n1 9.7%, COc1ccc2c(c1OC)C(=O)OC2Nc1nc(-c2ccccc2)cs1 (stereo not given) 12%, CC(C)(C)NC(=O)Cn1nnc(-c2ccccc2Cl)n1 45%, COc1ccc(CN2CC(C(=O)NCCN3CCN(c4ccccc4F)CC3)CC2=O)cc1 (stereo not given) -6.5%, CC1=CC(=O)C=CC1(C)C(Cl)(Cl)Cl (stereo not given) 9.4%, Cc1ccc(C(C(=O)NC2CCCC2)N(Cc2ccco2)C(=O)CCC(=O)Nc2ccccn2)cc1 (stereo not given) 10.6%, COc1ccc(-c2cc(C(=O)NC(C(=O)O)C(C)C)c(C)o2)cc1OC (stereo not given) 6.4%, CC(Oc1ccc(F)cc1F)C(=O)/C=C/N(C)C (stereo not given) -6.9%, N#Cc1c(N)n(CCOC(=O)c2ccc(Cl)cc2)c2nc3ccccc3nc12 29.4%, CCOC(=O)n1c(SCC(=O)N(CC)CC)nc2ccccc21 2.8%, CCOC(=O)N1CCC(NC(=O)CN2C(=O)COc3ccc(C(C)(C)C)cc32)CC1 10.8%, O=C(CC1NCCNC1=O)Nc1ccc(Oc2ccccc2)cc1 (stereo not given) -0.6%, COC(=O)c1c(-c2cccs2)csc1NC(=O)CSc1ncnc2sc(C)c(C)c12 16.1%, NC(=O)C1CC=CCC1C(=O)OCC(Cl)=C(Cl)Cl (stereo not given) 22%, CCCCCCn1c(SCC(=O)c2ccccc2)nc2c1c(=O)[nH]c(=O)n2C -16.1%, COc1cc2[nH]c(=S)n(CCN3CCCCC3C)c(=O)c2cc1OC (stereo not given) -5.5%, O=C1CCCc2c1[nH]c1ccc(Br)cc21 15.9%, COC(=O)c1ccc2c(=O)n(CC3CCCO3)c(=S)[nH]c2c1 (stereo not given) -6.3%, Cn1c(=O)c2c(nc(NCCc3ccccc3)n2Cc2ccccc2)n(C)c1=O 8.9%, c1cc(-c2nn[nH]n2)ccc1CN1CCCCC1 -11.4%, COc1ccc(-c2nnc(SC(=O)N3c4ccccc4Sc4ccccc43)o2)cc1 11.9%, CON(C)S(=O)(=O)c1ccc2c(c1)NC(=O)C1CCCN21 (stereo not given) 4.3%, CC1CCN(C(NC(=O)c2ccco2)C(=O)c2ccccc2)CC1 (stereo not given) 35.9%, COCc1cc(C)nc2sc3c(=O)n(-c4cccc5ccccc45)nnc3c12 24.5%, COCCNC(=O)c1snc2ccc(Cl)cc12 -5.7%, COC(=O)C1C(=O)NCC1c1ccc(OC)cc1 (stereo not given) 13.7%, Cn1c2c(c(=O)n(C)c1=O)CN(Cc1ccco1)CN2 0.4%, COc1ccc(NC(=O)CCNC(=O)Cn2ccc3ccccc3c2=O)c(OC)c1 -2.7%, Cc1cc2ncn(CCCCOc3ccccc3)c2cc1C 40.1%, CCN1C(=O)CS/C1=N\c1nccs1 19%

inhibition, active:
O=S(=O)(N1CCOCC1)N1CCN(c2ccccc2F)CC1 61.1%, O=C(C(Cc1ccccc1)n1cccc1)N1CCN(C2CCCCC2)CC1 (stereo not given) 98.1%, COc1ccc(-c2nnc(SCC(=O)NC3CCCCC3)o2)cc1OC 56.3%, CC(NC(=O)CSc1nc2c(cc1C#N)CN(C)CC2)c1ccccc1 (stereo not given) 79.6%, COc1ccc(S(=O)(=O)N2CCCCC2)cc1Br 92%, O=C(CN(c1ccccc1)S(=O)(=O)c1ccc(Cl)cc1)Nc1ccccc1C(=O)N1CCCC1 86.7%, COCCCn1c(SCc2cccc(OC)c2)nc2cc(OC)c(OC)cc2c1=N 53.4%, COc1ccc(N(CC(=O)N/N=C/c2cccs2)S(=O)(=O)c2ccc(OC)c(OC)c2)cc1 99.3%, COc1ccc(NC(=O)CSc2nc(NS(=O)(=O)c3ccc(C)cc3)cc(=O)[nH]2)cc1 85.4%, Cc1ccc(SCCN2C(=O)NC(C)(C)C2=O)cc1 97.8%, c1ccc2cc3[nH]c(CN4CCCCC4)nc3cc2c1 82.7%, N#CC1=C(N)OC2=C(C(=O)CCC2)C1C1CC=CCC1 (stereo not given) 61.1%, Cc1ccc(S(=O)(=O)N2CC(=O)Nc3ccccc32)cc1C 60.4%, COC(=O)c1ccc(CN(c2ccccc2OC)S(=O)(=O)c2cccs2)o1 98.5%, C=C(Br)Cn1c(CCCC)nc2ccccc21 63.8%, CCc1ccccc1NC1c2ccccc2C(=O)N1c1cccnc1 (stereo not given) 81.5%, O=C(CC(O)(C(F)(F)F)C(F)(F)F)Nc1ccc(Cl)c(Cl)c1 77%, CC1(C)SC2c3ccccc3C(=O)N2[C@@H]1C(=O)NCc1ccco1 (stereo not given in full) 62.8%, CCOC(=O)CSc1nc2c(c(=O)n(C)c(=O)n2C)n1Cc1ccccc1F 63.1%, CCOc1cccc(-n2nnnc2-c2ccc(OC)cc2)c1 100%, CCNC(=O)CN(c1ccc(C)cc1)S(=O)(=O)c1ccc(SC)cc1 75.6%
